Measured values from PubChem BioAssay (NCI).
This is part of a sample that, as a whole, favours compounds with a hit. Of some 79,000 tested, about 15% had one in any assay. The source made the active and inactive calls. Rule as the data show it: active = growth inhibition above about 70%; inactive = the rest.

Columns and labels:
[1] = NCI Yeast Anticancer Drug Screen. Data for the rad52 strain (AID 147);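 also: 0% = growth of vehicle-treated control cultures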; conditions: S. cerevisiae rad52 mutant growth inhibition, stronger effect = higher value
In short: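 Measured: yeast growth inhibition. System: strain with a defined DNA damage repair alteration. Reference: vehicle-treated control cultures.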

[2] = NCI Yeast Anticancer Drug Screen. Data for the wt1 strain (AID 149);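 also: 0% = growth of vehicle-treated wt1 cultures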; conditions: S. cerevisiae wt1 strain (SPY 50644) growth inhibition, stronger effect = higher value
In short: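 Readout: yeast growth inhibition, normalised to vehicle controls, in the wt1 strain exposed to test compounds.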

[3] = NCI Yeast Anticancer Drug Screen. Data for the rad50EPP+ strain (AID 151);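 also: 0% = growth of vehicle-treated control cultures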; conditions: S. cerevisiae rad50 mutant strain, stronger effect = higher value
In short: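 One strain with a rad50 alteration (rad50EPP+) was compound-treated, its growth then compared to that of vehicle controls.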

[4] = NCI Yeast Anticancer Drug Screen. Data for the mgt1 strain (AID 153); conditions: S. cerevisiae mgt1 mutant growth inhibition, stronger effect = higher value
In short: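 After exposure of the mgt1 yeast mutant to compound, growth was measured and reported as inhibition compared with vehicle controls.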

[5] = NCI Yeast Anticancer Drug Screen. Data for the rad50 strain (AID 155);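 also: 0% = growth of vehicle-only cultures of the same strain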; conditions: S. cerevisiae rad50 strain growth inhibition, stronger effect = higher value
In short: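 Compounds were tested on a yeast strain with an engineered DNA damage repair alteration; the reported value is growth inhibition normalised to vehicle treatment.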

[6] = NCI Yeast Anticancer Drug Screen. Data for the mec2-1 strain (AID 157); conditions: S. cerevisiae mec2-1 strain, stronger effect = higher value
In short: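 Test agents were screened against the mec2-1 yeast strain, with defined DNA repair or cell cycle alteration. Growth was scored as inhibition against vehicle-only controls.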

[7] = NCI Yeast Anticancer Drug Screen. Data for the rad14 strain (AID 159);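 also: 0% = growth of vehicle-treated control cultures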; conditions: S. cerevisiae rad14 strain growth inhibition, stronger effect = higher value
In short: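 Compound-treated yeast with a defined DNA-repair lesion; growth inhibition normalised to vehicle-treated cultures.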

[8] = NCI Yeast Anticancer Drug Screen. Data for the sgs1 mgt1 strain (AID 161);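 also: 0% = growth of cultures given vehicle only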; conditions: S. cerevisiae sgs1 mgt1 strain, stronger effect = higher value
In short: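 Mutant yeast exposed to compound; growth scored against vehicle-only wells.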

[9] = NCI Yeast Anticancer Drug Screen. Data for the CLN2oe strain (AID 163);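 also: 0% = growth of vehicle-only control cultures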; conditions: S. cerevisiae CLN2oe strain, stronger effect = higher value
In short: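 Here, growth inhibition in a cell-cycle-altered yeast strain after compound exposure was quantified against vehicle control growth.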

[10] = NCI Yeast Anticancer Drug Screen. Data for the cln2 rad14 strain (AID 165);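 also: 0% = growth equal to vehicle treated cultures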; conditions: S. cerevisiae cln2 rad14 strain, stronger effect = higher value
In short: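 Growth of compound-exposed yeast (cln2 rad14 genotype) measured and expressed as inhibition relative to vehicle.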

[11] = NCI Yeast Anticancer Drug Screen. Data for the bub3 strain (AID 167); conditions: S. cerevisiae bub3 mutant strain, stronger effect = higher value
In short: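 Growth of a checkpoint-deficient yeast mutant is measured after compound exposure. Values represent inhibition relative to vehicle.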

[12] = NCI Yeast Anticancer Drug Screen. Data for the wt2 strain (AID 169);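 also: 0% = growth of vehicle-treated yeast cultures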; conditions: S. cerevisiae wt2 strain growth inhibition, stronger effect = higher value
In short: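 Genetically defined yeast strains from a DNA-repair/cell-cycle panel were used. Compound-exposed yeast growth was measured, and the inhibition was calculated relative to vehicle treatment.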

[13] = NCI Yeast Anticancer Drug Screen. Data for the mlh1 strain (AID 171);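 also: 0% = growth of vehicle-treated control cultures of the same strain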; conditions: S. cerevisiae mlh1 strain growth inhibition, stronger effect = higher value
In short: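 Here the genetically defined yeast mutant is grown with each compound, and the extent to which its growth falls below that of vehicle-exposed cells is reported.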

[14] = NCI Yeast Anticancer Drug Screen. Data for the sgs1 strain (AID 173);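 also: 0% = growth of vehicle-only control cultures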; conditions: S. cerevisiae sgs1 mutant, stronger effect = higher value
In short: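 Relative growth inhibition, referenced to vehicle, was determined in a yeast strain with a defined alteration affecting DNA damage repair or cell cycle control after compound exposure.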

[15] = NCI Yeast Anticancer Drug Screen. Data for the mlh1 rad18 strain (AID 175); conditions: S. cerevisiae mlh1 rad18 strain growth inhibition, stronger effect = higher value
In short: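 In this whole-cell yeast screen, a strain with altered DNA damage repair is challenged with compound, and its growth is measured against matched vehicle-treated controls.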

[16] = NCI Yeast Anticancer Drug Screen. Data for the rad18 strain (AID 177); conditions: S. cerevisiae rad18 mutant growth inhibition, stronger effect = higher value
In short: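 Screen uses a yeast strain with a defined lesion in DNA damage repair; compound effect is read as loss of growth compared to untreated vehicle cultures.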

[17] = at 5.0 µM (retest, dose inferred, filed as 0.5)
[18] = at 50.0 µM (retest, dose inferred, filed as 5.0)

Measured: growth inhibition

CC(/C=C/c1ccc(Cl)cc1)=N\NC(=S)NCC(C)C
active: [8]; [18] 72% | [8]; at 50.0 µM 77.8% | [11]; at 50.0 µM 85.4% | [15]; at 50.0 µM 77.3%
inactive: [1]; at 1.2 µM -1% | [1]; at 3.7 µM -4% | [1]; at 11.0 µM 4% | [1]; at 33.0 µM 5% | [1]; at 100.0 µM 33% | [2]; at 1.2 µM -2% | [2]; at 3.7 µM -5% | [2]; at 11.0 µM 1% | [2]; at 33.0 µM -1% | [2]; at 100.0 µM 21% | [3]; at 1.2 µM -3% | [3]; at 3.7 µM -5% | [3]; at 11.0 µM 10% | [3]; at 33.0 µM 12% | [3]; at 100.0 µM 28% | [4]; at 1.2 µM -6% | [4]; at 3.7 µM -2% | [4]; at 11.0 µM -4% | [4]; at 33.0 µM 8% | [4]; at 100.0 µM 35% | [5]; at 1.2 µM -1% | [5]; at 3.7 µM 1% | [5]; [17] 1% | [5]; at 11.0 µM 4% | [5]; at 33.0 µM 11% | [5]; [18] 42% | [5]; at 50.0 µM 39.8% | [5]; at 100.0 µM 34% | [6]; at 1.2 µM -2% | [6]; at 3.7 µM -3% | [6]; [17] -9% | [6]; at 11.0 µM -4% | [6]; at 33.0 µM -1% | [6]; [18] 7% | [6]; at 50.0 µM 66.7% | [6]; at 100.0 µM 30% | [7]; at 1.2 µM 1% | [7]; at 3.7 µM -1% | [7]; at 11.0 µM -2% | [7]; at 33.0 µM 5% | [7]; at 100.0 µM 24% | [8]; [17] 46% | [9]; at 1.2 µM 0% | [9]; at 3.7 µM -8% | [9]; at 11.0 µM -8% | [9]; at 33.0 µM 5% | [9]; at 100.0 µM 28% | [10]; [17] 3% | [10]; [18] 37% | [10]; at 50.0 µM 17.6% | [11]; at 1.2 µM -1% | [11]; at 3.7 µM -1% | [11]; [17] 27% | [11]; at 11.0 µM -6% | [11]; at 33.0 µM 5% | [11]; [18] 68% | [11]; at 100.0 µM 37% | [12]; at 1.2 µM -7% | [12]; at 3.7 µM -5% | [12]; at 11.0 µM -12% | [12]; at 33.0 µM -2% | [12]; at 100.0 µM 24% | [13]; at 1.2 µM -3% | [13]; at 3.7 µM -5% | [13]; at 11.0 µM -3% | [13]; at 33.0 µM 7% | [13]; at 100.0 µM 36% | [14]; at 1.2 µM -13% | [14]; at 3.7 µM -8% | [14]; at 11.0 µM -6% | [14]; at 33.0 µM 7% | [14]; at 100.0 µM 34% | [15]; [17] 32% | [15]; [18] 64% | [16]; at 1.2 µM -7% | [16]; at 3.7 µM -4% | [16]; at 11.0 µM -1% | [16]; at 33.0 µM 3% | [16]; at 100.0 µM 32%

CCCCCCCCCCC1CCC(=O)O1 (stereo unspecified)
active: [1]; at 100.0 µM 99% | [2]; at 100.0 µM 98% | [4]; at 100.0 µM 100% | [5]; at 50.0 µM 97.2% | [5]; at 100.0 µM 99% | [6]; at 50.0 µM 98.8% | [6]; at 100.0 µM 99% | [7]; at 100.0 µM 99% | [8]; at 50.0 µM 91.2% | [9]; at 100.0 µM 98% | [10]; at 50.0 µM 97.7% | [11]; at 50.0 µM 91.3% | [11]; at 100.0 µM 99% | [12]; at 100.0 µM 99% | [13]; at 100.0 µM 99% | [14]; at 100.0 µM 99% | [15]; at 50.0 µM 92.2% | [16]; at 100.0 µM 97%
inactive: [1]; at 1.2 µM -2% | [1]; at 3.7 µM -2% | [1]; at 11.0 µM -1% | [1]; at 33.0 µM 4% | [2]; at 1.2 µM -2% | [2]; at 3.7 µM -2% | [2]; at 11.0 µM -2% | [2]; at 33.0 µM 3% | [3]; at 1.2 µM -2% | [3]; at 3.7 µM 3% | [3]; at 11.0 µM 11% | [3]; at 33.0 µM 22% | [3]; at 100.0 µM 38% | [4]; at 1.2 µM -2% | [4]; at 3.7 µM -1% | [4]; at 11.0 µM 0% | [4]; at 33.0 µM 8% | [5]; at 1.2 µM -1% | [5]; at 3.7 µM -46% | [5]; [17] -2% | [5]; at 11.0 µM 16% | [5]; at 33.0 µM 12% | [5]; [18] 50% | [6]; at 1.2 µM -1% | [6]; at 3.7 µM -2% | [6]; [17] 5% | [6]; at 11.0 µM 0% | [6]; at 33.0 µM 8% | [6]; [18] 27% | [7]; at 1.2 µM 1% | [7]; at 3.7 µM 3% | [7]; at 11.0 µM 7% | [7]; at 33.0 µM 15% | [8]; [17] 6% | [8]; [18] 13% | [9]; at 1.2 µM 0% | [9]; at 3.7 µM 1% | [9]; at 11.0 µM 7% | [9]; at 33.0 µM 5% | [10]; [17] 2% | [10]; [18] 15% | [11]; at 1.2 µM -3% | [11]; at 3.7 µM 0% | [11]; [17] 3% | [11]; at 11.0 µM 0% | [11]; at 33.0 µM 0% | [11]; [18] 9% | [12]; at 1.2 µM -1% | [12]; at 3.7 µM 8% | [12]; at 11.0 µM 0% | [12]; at 33.0 µM 4% | [13]; at 1.2 µM -2% | [13]; at 3.7 µM 0% | [13]; at 11.0 µM 0% | [13]; at 33.0 µM 10% | [14]; at 1.2 µM -1% | [14]; at 3.7 µM 1% | [14]; at 11.0 µM 3% | [14]; at 33.0 µM 20% | [15]; [17] -3% | [15]; [18] 69% | [16]; at 1.2 µM -1% | [16]; at 3.7 µM 1% | [16]; at 11.0 µM -1% | [16]; at 33.0 µM 7%
